Drawing on PubChem BioAssay, this text covers z-score for 35 compounds.

A number with no mark means an inactive call.

This assay deals with NADPH oxidase 4 (Homo sapiens) (UniProt Q9NPH5). Briefly: compounds shifting NOX4 Amplex Red fluorescence – cell-based, HEK293-NOX4, tetracycline-induced, NOX inhibitor project, primary screen (AID 1160). The note with it: HEK293-NOX4, Amplex Red H2O2 fluorescence, 45 min; higher = more signal, called active from +8 up or from −8 down.
Chain of NADPH oxidase 4 (Homo sapiens) (Q9NPH5 whole entry, looked up): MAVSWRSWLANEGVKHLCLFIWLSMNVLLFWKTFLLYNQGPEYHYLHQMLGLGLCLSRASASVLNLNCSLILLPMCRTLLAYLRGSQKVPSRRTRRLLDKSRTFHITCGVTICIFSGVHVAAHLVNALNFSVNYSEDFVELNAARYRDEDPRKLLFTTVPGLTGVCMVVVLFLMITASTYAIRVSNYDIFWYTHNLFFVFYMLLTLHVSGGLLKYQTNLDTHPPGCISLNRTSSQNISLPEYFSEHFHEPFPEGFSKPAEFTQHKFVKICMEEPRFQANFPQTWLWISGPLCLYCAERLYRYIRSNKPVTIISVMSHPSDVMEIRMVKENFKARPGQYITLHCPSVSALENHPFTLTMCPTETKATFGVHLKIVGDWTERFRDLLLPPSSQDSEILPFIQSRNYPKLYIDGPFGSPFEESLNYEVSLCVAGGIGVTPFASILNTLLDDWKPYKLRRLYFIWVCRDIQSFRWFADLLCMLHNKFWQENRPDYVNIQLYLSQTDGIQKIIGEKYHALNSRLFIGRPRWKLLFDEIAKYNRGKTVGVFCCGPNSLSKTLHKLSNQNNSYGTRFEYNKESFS
In the case of `COC(=O)C(CC#Cc1ccc2c(c1)[C@]1(C(=O)N2)[C@H](C(=O)NC[C@H](O)c2ccccc2)[C@H]2C(=O)O[C@H](c3ccccc3)[C@H](c3ccccc3)N2[C@@H]1c1ccccc1OCCO)C(=O)OC`, the z-score is -0.421.
With `CN(C)CCCNC(=O)[C@@]1(Cc2ccccc2I)c2ccccc2C(=O)N(C2CCCCC2)[C@H]1c1ccc(CO)cc1`, the z-score was -4.06.
For `CN1C(=O)C2C=CC(C(O)c3ccc(-c4ccccc4)s3)N(NC(=O)OC(C)(C)C)C2C1=O` (stereo not given) the value was -1.58; for `CCCNC(=O)[C@@]1(Sc2ccc(C)cc2)CC(=O)N(Cc2ccccc2Cl)[C@@H]1c1ccc(CO)cc1I`, -1.41.
With `CN(C)c1ccc(C(O)C2C=CC3C(=O)N(Cc4ccccc4)C(=O)C3N2n2cnnc2)cc1` (stereo not given) the figure was -0.524; with `C[C@@H]1ON(c2ccccc2)[C@H](c2ccccc2)[C@H]1C(=O)O`, 0.24.
With `O=C1[C@H]2C=C(I)[C@H](C[C@@H]2c2ccccc2)[C@@]12CO2`, the z-score is 0.265.
With `C=CCC(OC(C)=O)[C@@H]1[C@@H](N(Cc2ccc(-c3cccc(C(F)(F)F)c3)o2)C(=O)c2ccc(-c3ccccc3)cc2)c2cc(OCCCO)ccc2N1C(=O)c1ccc2ccccc2c1` (stereo not given in full) the figure was -1.98; with `O=C(NCc1ccc(F)cc1)[C@H]1C[C@H]2C(=O)N3CCC[C@H]3C(=O)N2[C@H]1c1ccc(O)cc1`, -0.184; with `N#Cc1ccc(NN2C(C(O)C3CC=CCC3)C=CC3C(=O)N(c4ccccc4)C(=O)C32)cc1` (stereo not given), -2.27.
For `CCCNC(=O)[C@@]1(c2ccc([N+](=O)[O-])cc2)CC(=O)N(C(C)C)[C@@H]1c1ccc(CO)cc1` the value was 0.069.
For `CC(C)N1C(=O)C[C@@](C(=O)NCCN2CCOCC2)(c2ccc([N+](=O)[O-])cc2)[C@H]1c1ccc(CO)cc1` the value was -0.685; for `C[N+](C)(C)CCCC[C@@H]1NC(=O)[C@H]2C[C@@H](C(=O)NCCCCCNC(=O)CS)[C@@H](c3cccc(OCCO)c3)N2C1=O`, 0.816.
As for `[N-]=[N+]=Nc1ccccc1[C@@H]1OC(c2ccc(OCCCO)cc2)=N[C@]1(Cc1ccccc1)C(=O)NCCN1CCOCC1`, the z-score is -1.23.
With `CCOC(=O)C[C@H]1[C@H](OC(=O)c2ccccc2-c2ccccc2)[C@@H](NC(=O)C2CCCCC2)c2cc(OCCCO)ccc2N1C(=O)c1ccc2ccccc2n1` the figure was 1.23; with `NC(=O)N1C(=O)C2C(C1=O)C1C=C(CCCO)C2C(c2ccc(CN3CCCC3)cc2)N1Cc1sc2ccccc2c1Cl` (stereo not given), 0.353; with `CC(C)(C)N1CC=CC23O[C@@H]4/C=C\CCCOC(=O)C4[C@H]2C(=O)N(CCCO)[C@@H]3C1=O` (stereo not given in full), 0.724.
For `CC(C)N1C(=O)c2ccccc2[C@](C)(C(=O)NCC(F)(F)F)[C@@H]1c1ccc(CO)cc1` the value was 0.89; for `COc1ccc(C#Cc2ccc3c(c2)[C@]2(C(=O)N3)[C@H](C(=O)O)[C@H]3C(=O)O[C@H](c4ccccc4)[C@H](c4ccccc4)N3[C@@H]2c2ccccc2OCCO)cc1`, -0.415; for `CCCCCC1=C2CNC(Cc3ccccc3)(C(=O)OC)C=C2C(C)C1=O` (stereo not given), -3.5.
With `CCCCCCc1nc(-c2ccc(-c3ccc(Cl)c(Cl)c3)o2)cc2c1[Si](C(C)C)(C(C)C)OC2` the figure was -4.25.
Consider `COC(=O)[C@H](Cc1ccccc1)N1CC2=CCCC=C[C@@H]2[C@H]1[C@H](O)Cc1ccccc1`, for which the z-score is -0.477.
With `COC(=O)[C@@]1(Cc2ccc(F)cc2)[C@H]2c3cc(C(=O)N4CCCC4)n(CCc4ccccn4)c3C[C@H]2CN1C(=O)c1ccccc1` the figure was -0.279; with `O=C1N(CCS(=O)(=O)c2ccccc2)c2ccccc2C[C@]12N=C(c1ccc(OCCCO)cc1)O[C@@H]2c1ccccc1`, 0.615; with `C=CCN1C(=O)[C@]2(O[C@H](CCn3cc([C@H](O)c4ccccc4)nn3)[C@@H]([Si](C)(C)c3ccc(OC)cc3)[C@@H]2C)c2cc(NC(=O)c3ccc(OC)cc3)ccc21`, 0.564.
For `C=C(COC)C(=O)CC[C@@H](OC(C)=O)c1ccccc1OCCO` the value was 0.146.
With `COC(=O)[C@@]1(Cc2ccc(F)cc2)[C@H]2c3cc(C(=O)N4CCCC4)n(Cc4ccccn4)c3C[C@H]2CN1C(=O)c1ccccc1` the figure was -1.33; with `C=CCOC(=O)[C@@H]1[C@H]2C(=O)O[C@H](c3ccccc3)[C@H](c3ccccc3)N2[C@H](c2ccc(OCCOC(=O)[C@H]3C[C@H]4C(=O)NCC(=O)N4[C@H]3c3cccc(OCCO)c3)cc2)[C@@]12C(=O)Nc1ccc(I)cc12`, 0.436; with `COC(=O)C[C@H]1O[C@@]2(C[C@@H]1[Si](C)(C)C)C(=O)N(C)c1ccccc12`, 0.764.
`CN(C)CCCC[C@@H]1NC(=O)[C@@H]2C[C@H](C(=O)NCCCCCCNC(=O)CS)[C@H](c3ccc(O)cc3)N2C1=O`: the z-score was 0.781.
For `CCOC(=O)C1=CC[C@@H](c2ccc(OC)cc2)N(S(=O)(=O)c2ccc(C)cc2)[C@H]1CC` the value was -0.911; for `C=C(CCCC)/C(=C/C[C@H](OC(=O)c1ccncc1)c1ccc(OCCO)cc1)c1cnc2ccccc2c1`, 0.589; for `COC(=O)[C@@]1(Cc2ccc(F)cc2)[C@H]2c3cc(C(=O)N4CCCC4)n(Cc4cc(F)cc5c4OCOC5)c3C[C@H]2CN1C(=O)c1ccccc1`, 0.115.
Take `C=C(CCCC)C(=O)CC[C@H](OC(=O)c1ccccc1-c1ccccc1C(=O)O)c1ccc(OCCO)cc1`: the z-score was -0.406.
With `C[N+](C)(C)CCCCNC(=O)[C@H]1C[C@H]2C(=O)N[C@@H](Cc3ccccc3)C(=O)N2[C@H]1c1cccc(OCCO)c1` the figure was -0.824.
